In PubChem BioAssay (NCATS):
Values joined by “and” are separate entries in the source; they are usually repeats but may differ in a detail not shown here. Identical values can stand only once. Inconclusive results are not listed. The source holds several records for some structures; these can differ, active in one and inactive in another. Active and inactive are the calls of the source. Calls follow the shape of the dose curve; as a rule, active = well fitted curve in the direction sought with a large enough effect; inconclusive = small, poorly fitted or top-dose-only effect, or another doubt; inactive = no such curve, though single readings can be large; an effect the other way counts as inactive or inconclusive.

Key:
[1] = test system: CRL-7250; experiment: Cytotoxic Profiling of Annotated Libraries Using Quantitative High-Throughput Screening (AID 1296008); details: Five cell lines viability, CellTiter-Glo ATP luminescence, 48-72 h; max response: stronger effect = lower value; also: nearly all actives have a fitted effect of over 60% in size; also: potency is read from the fitted curve at half-maximal effect; as to max response: % is scaled to controls: 0 for no effect and ±100 for the full control effect
In short: (§1)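 Cells exposed to compounds for 48 or 72 hr at 37 degrees Celsius. Viability read as ATP-coupled luminescence with CellTiter-Glo after 10 min at room temperature.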

[2] = test system: HEK293; experiment: as above; details: Five cell lines viability, CellTiter-Glo ATP luminescence, 48-72 h; max response: stronger effect = lower value
In short: as §1

[3] = test system: HaCat; experiment: as above; details: Five cell lines viability, CellTiter-Glo ATP luminescence, 48-72 h; max response: stronger effect = lower value
In short: as §1

[4] = test system: KB-3-1; experiment: as above; details: Five cell lines viability, CellTiter-Glo ATP luminescence, 48-72 h; max response: stronger effect = lower value
In short: as §1

[5] = test system: NIH3T3; experiment: as above; details: Five cell lines viability, CellTiter-Glo ATP luminescence, 48-72 h; max response: stronger effect = lower value
In short: as §1

[6] = test system: CRL-7250; experiment: qHTS assay to identify novel small-molecules to repurpose for Merkel cell carcinoma treatment (AID 1296009); details: MCC and control cell lines, CellTiter-Glo viability, 72 h; series mostly up to 44.8 µM; also: nearly all actives have a fitted effect of over 60% in size; also: potency is read from the fitted curve at half-maximal effect
In short: (§2)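 Dose-response viability screen; 72 hr exposure at 37 degree celsius; CellTiter-Glo added, 10 min room temperature, luminescence read; RLUs scaled between no-cell and DMSO wells.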

[7] = test system: MCC-13; experiment: as above; details: MCC and control cell lines, CellTiter-Glo viability, 72 h; series mostly up to 46 µM
In short: as §2

[8] = test system: MKL-1; experiment: as above; details: MCC and control cell lines, CellTiter-Glo viability, 72 h; series mostly up to 46 µM
In short: as §2

[9] = test system: MKL-2; experiment: as above; details: MCC and control cell lines, CellTiter-Glo viability, 72 h; series mostly up to 46 µM
In short: as §2

[10] = test system: UISO; experiment: as above; details: MCC and control cell lines, CellTiter-Glo viability, 72 h; series mostly up to 46 µM
In short: as §2

[11] = test system: WaGa; experiment: as above; details: MCC and control cell lines, CellTiter-Glo viability, 72 h; series mostly up to 46 µM
In short: as §2

[12] = test system: TAB165; experiment: qHTS profiling for inhibitors of Plasmodium falciparum proliferation (AID 504749); also: nearly all actives have a fitted effect of over 60% in size; also: potency is read from the fitted curve at half-maximal effect; details: P. falciparum in erythrocytes, SYBR Green DNA, 72 h; series mostly up to 28.7 µM
In short: (§3)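 Each compound contacts P. falciparum-infected red blood cells for 72 h at 37 C; lysis buffer (Tris, EDTA, saponin, Triton X, SYBR Green I) is added and fluorescence measured next morning; values normalized to controls.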

[13] = test system: W2; experiment: as above; details: P. falciparum in erythrocytes, SYBR Green DNA, 72 h; series mostly up to 28.7 µM
In short: as §3

[14] = test system: HACAT; experiment: qHTS assay to identify novel small-molecules to repurpose for Merkel cell carcinoma treatment (AID 1296009); details: MCC and control cell lines, CellTiter-Glo viability, 72 h; at 44.8 µM (top of the series) unless noted; also: nearly all actives have a fitted effect of over 60% in size; also: potency is read from the fitted curve at half-maximal effect
In short: as §2

[15] = test system: MCC-26; experiment: as above; details: MCC and control cell lines, CellTiter-Glo viability, 72 h; series mostly up to 46 µM
In short: as §2

[16] = test system: C33A; experiment: Primary qHTS to identify gynecologic anti-cancer compounds using libraries of approved drugs and bioactive compounds (AID 1345084); details: Gynecologic cancer cell panel viability, ATPlite luminescence, 48 h; series mostly up to 57.5 µM; also: % is scaled to controls: 0 for no effect and ±100 for the full control effect; nearly all actives have a fitted effect of over 55% in size
In short: (§4)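 ATP-based viability (ATPlite), 1,000 cells/well, 16 h pre-incubation, 48 h compound at 37 C, 5% CO2, 15 min RT before read.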

[17] = test system: CAOV3; experiment: as above; details: Gynecologic cancer cell panel viability, ATPlite luminescence, 48 h; series mostly up to 57.5 µM
In short: as §4

[18] = test system: CASKI; experiment: as above; details: Gynecologic cancer cell panel viability, ATPlite luminescence, 48 h; series mostly up to 57.5 µM
In short: as §4

[19] = test system: HEK293T; experiment: qHTS assay to identify novel small-molecules to repurpose for Merkel cell carcinoma treatment (AID 1296009); details: MCC and control cell lines, CellTiter-Glo viability, 72 h; at 44.8 µM (top of the series); also: nearly all actives have a fitted effect of over 60% in size; also: potency is read from the fitted curve at half-maximal effect
In short: as §2

[20] = test system: NIH3T3; experiment: as above; details: MCC and control cell lines, CellTiter-Glo viability, 72 h; at 44.8 µM (top of the series) unless noted
In short: as §2

CN(C)CCN(C)CCc1ccc(Cl)c(Cl)c1
inactive: outcome [1] | max response [2] 0.598% | max response [3] -22.4% | max response [4] 0.794% | max response [5] -6.27% | outcome [6] | Potency [7] | Potency [8] | Potency [9] | Potency [10] | Potency [11]

OCCOc1ccccc1
inactive: Potency [12] | Potency [13] | max response [1] 3.79% | max response [2] 1.79% | outcome [3] | max response [4] 1.69% and -18.4% | max response [5] 0.364% | outcome [14] | Potency [7] | Potency [15] | Potency [8] | Potency [9] | Potency [10] | Potency [11] | Potency [16] | Potency [17] | Potency [18]

Cn1c(CCCC(=O)O)nc2cc(N(CCCl)CCCl)ccc21
inactive: Potency [12] | max response [1] 3.94% | outcome [1] | max response [2] 1.54% | outcome [2] | max response [3] -5.87% and -9.93% | max response [4] 3.92% and 3.13% | max response [5] -2.08% and -18.1% | outcome [6] | outcome [19] | Potency [7] | Potency [8] | Potency [10] | Potency [16] | Potency [17] | Potency [18]
18.8 µM (active) and inactive: Potency [11]

CCN(CC)C(=O)N[C@@H]1C=C2c3cccc4[nH]cc(c34)C[C@@H]2N(C)C1
inactive: outcome [1] | max response [2] -11.8% | max response [3] -0.0252% | max response [4] -10.6% | outcome [5] | outcome [6] | Potency [7] | Potency [8] | Potency [9] | outcome [20] | Potency [10] | Potency [11] | Potency [16] | Potency [17] | Potency [18]

O=C1CC[C@@]2(O)[C@H]3Cc4ccc(O)c5c4[C@@]2(CCN3CC2CC2)[C@H]1O5
inactive: max response [1] -7.93% | outcome [1] | max response [2] -3.14% and -3.82% | outcome [3] | max response [4] 6.29% | outcome [4] | max response [5] -0.716% | outcome [5] | outcome [6] | outcome [14] | Potency [7] | Potency [15] | Potency [8] | Potency [9] | outcome [20] | Potency [10] | Potency [11] | Potency [16] | Potency [17] | Potency [18]

COc1ccc(C(=O)c2c(C)n(CCN3CCOCC3)c3ccccc23)cc1
inactive: Potency [12] | Potency [13] | max response [1] -23.7% | outcome [1] | max response [2] -9.73% | max response [3] -26.9% | outcome [3] | max response [4] 5.69% and 21.2% | max response [5] -11.5% | outcome [5] | outcome [6] | outcome [14] | Potency [7] | Potency [15] | Potency [8] | Potency [9] | outcome [20] | Potency [10] | Potency [11] | Potency [16] | Potency [18]

c1ccc2c(c1)Nc1ccccc1S2
active: Potency [13] 3.38 µM
inactive: outcome [1] | max response [2] -4.55% | max response [3] -0.234% | outcome [3] | max response [4] 3% and -4.89% | max response [5] -3.03% and 0.216% | outcome [6] | outcome [14] | Potency [7] | Potency [15] | Potency [8] | Potency [9] | Potency [10] | Potency [11] | Potency [16] | Potency [17] | Potency [18]

COC[C@H]1OC(=O)c2coc3c2[C@@]1(C)C1=C(C3=O)C2CCC(=O)[C@@]2(C)C[C@H]1OC(C)=O (stereo partly drawn)
active: Potency [8] 11.8 µM | Potency [9] 7.43 µM | Potency [11] 8.33 µM
inactive: max response [1] -6.6% | max response [2] -95.7% and 0.842% | max response [3] -21.4% | outcome [3] | max response [4] -5.47% | outcome [4] | outcome [14] | Potency [7] | Potency [10] | Potency [16] | Potency [17] | Potency [18]

CNCC(O)c1ccc(O)cc1 (stereo not drawn)
inactive: max response [1] -6.88% | max response [2] -14.1% and 1.65% | outcome [3] | max response [4] 12.6% | outcome [4] | max response [5] -18% | outcome [5] | outcome [14] | Potency [7] | Potency [15] | Potency [8] | Potency [9] | outcome [20] | Potency [10] | Potency [11] | Potency [16] | Potency [17] | Potency [18]

C#CCN(C)[C@H](C)Cc1ccccc1
inactive: max response [1] -4.73% | outcome [1] | max response [2] -7.43% | outcome [2] | max response [3] -9.07% and 1.92% | max response [4] 4.15% and -12% | max response [5] 3.34% | outcome [5] | outcome [6] | outcome [19] | Potency [7] | Potency [15] | Potency [8] | Potency [9] | outcome [20] | Potency [10] | Potency [11] | Potency [16] | Potency [17] | Potency [18]

COc1ccc(Cc2nccc3cc(OC)c(OC)cc23)cc1OC
inactive: max response [1] 2.23% | max response [3] -4.38% and -16.7% | max response [4] -20.5% and -0.283% | max response [5] -6.53% | Potency [7] | Potency [15] | Potency [8] | Potency [9] | Potency [10] | Potency [11] | Potency [17]
active: Potency [1] 5.31 µM

NP(N)(=O)NC(=O)c1ccc(F)cc1
inactive: Potency [12] | Potency [13] | outcome [1] | outcome [2] | outcome [3] | max response [4] -13.3% | max response [5] 4.85% | outcome [6] | outcome [14] | outcome [19] | Potency [7] | Potency [15] | Potency [8] | Potency [9] | Potency [10] | Potency [11] | Potency [16] | Potency [17] | Potency [18]
